molecular target: Dickkopf-related protein 1 (Homo sapiens) (UniProt O94907); experiment: DKK1 binders on small-molecule microarrays, primary screen, biochemical, small-molecule microarray, 635 nm fluorescence scan (AID 1106); conditions: DKK1 binding, higher = more signal;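 note: score merges emission near 667 nm with signal to noise over three replicate slides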
Sequence (O94907 whole entry, looked up): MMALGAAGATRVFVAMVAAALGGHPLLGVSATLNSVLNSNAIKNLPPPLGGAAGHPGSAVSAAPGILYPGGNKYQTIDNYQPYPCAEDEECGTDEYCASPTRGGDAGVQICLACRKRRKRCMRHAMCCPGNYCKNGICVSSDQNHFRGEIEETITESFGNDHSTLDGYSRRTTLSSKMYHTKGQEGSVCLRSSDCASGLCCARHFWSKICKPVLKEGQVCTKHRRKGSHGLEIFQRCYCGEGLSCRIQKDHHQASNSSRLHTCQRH

| Structure (SMILES) | composite z-score |
| --- | --- |
| CCOC(=O)[C@H]1C/C=C/C[C@H](C(=O)OCC)C(=O)O[C@H]2[C@@H](OC)O[C@H](CO)[C@@H](OC(=O)Nc3ccc4c(c3)OCO4)[C@@H]2OC1=O | -0.009 |
| COCC(=C=CC[C@@H](O)c1ccc(CO)o1)CCO | 0.618 |
| Cc1cc(C)c(C(O)C2C=CC3C(=O)N(c4ccccc4)C(=O)C3N2Nc2ccc(C#N)cc2)c(C)c1 (stereo not drawn) | -0.0911 |
| COc1ccc(C#Cc2ccc3c(c2)[C@]2(C(=O)N3)[C@H](c3ccc(O)cc3)N3[C@H](c4ccccc4)[C@H](c4ccccc4)OC(=O)[C@H]3[C@@H]2C(=O)N2CCCCCCC2)cc1 | 1.61 |
| O=C1C2C=CC(C(O)c3ccc(F)cc3)N(Nc3ccccc3)C2C(=O)N1c1ccccc1 (stereo not drawn) | -0.954 |
| COc1cc2c(cc1OC)CN(C(=O)[C@@H]1[C@H]3C(=O)O[C@H](c4ccccc4)[C@H](c4ccccc4)N3[C@H](c3ccccc3OCCO)[C@@]13C(=O)Nc1ccc(C#CCNC(N)=O)cc13)CC2 | 0.208 |
| Cc1ccc(F)cc1S(=O)(=O)N[C@@H]1CCN(Cc2ccc(-c3ccccc3)cc2)C1 | 0.138 |

system: Inhibin beta A chain (activin A); experiment: INHBA (activin A) binders on microarrays, primary screen, biochemical, small-molecule microarray, 635 nm fluorescence scan (AID 1107); conditions: small-molecule microarray binding, higher = more signal;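 note: mouse activin A protein probed at 4.33 µg/mL on printed slides; score merges bound-protein fluorescence near 667 nm with spot signal-to-noise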

| Structure (SMILES) | composite z-score |
| --- | --- |
| CCOC(=O)C[C@H]1[C@H](OC(=O)c2ccc(-c3ccccc3)cc2)[C@@H](NC(=O)Cc2ccc(OC)cc2)c2cc(OCCCO)ccc2N1C(=O)c1ccc2ccccc2n1 | 0.827 |
| C=CC[C@@]1(C(=O)NCC(O)CO)N=C(c2ccc(OCCCO)cc2)O[C@@H]1c1ccccc1N=[N+]=[N-] (stereo partly drawn) | 1.02 |
| CCCCC=C[C@@H](NC(=O)c1ccco1)c1ccccc1 | 0.809 |
| CC(C)(C)OC(=O)CC[C@@]1(C(=O)NCCN2CCOCC2)N=C(c2ccc(OCCCO)cc2)O[C@@H]1c1ccccc1 | 0.767 |
| CC(C)(C)N1CC=CC23O[C@@H]4C=CCOC(=O)[C@@H]4[C@H]2C(=O)N(CCCCCO)[C@@H]3C1=O (stereo partly drawn) | -0.0694 |
| COc1ccc(C(O)C2C=CC3C(=O)N(c4ccccc4)C(=O)C3N2Nc2ccc([N+](=O)[O-])cc2)cc1OCc1ccccc1 (stereo not drawn) | 1.07 |
| CN(C)C(=O)[C@]1(CCC(=O)OC(C)(C)C)N=C(c2ccc(OCCCO)cc2)O[C@@H]1c1ccccc1N=[N+]=[N-] | 0.252 |
| O=C1OCC=C[C@H]2OC34C=CCN(c5ccc6ccccc6c5)C(=O)[C@H]3N(CCCO)C(=O)[C@@H]4[C@@H]12 (stereo partly drawn) | 0.374 |
| COC(=O)c1c(CC[C@@H](CO)NC(=O)N[C@@H](Cc2ccccc2)Cn2cc(C3(O)CCCCC3)nn2)oc(C(C)=O)c1C(=O)OC | 0.382 |
| C=CCOC(=O)[C@H]1[C@@H]2C(=O)O[C@@H](c3ccccc3)[C@@H](c3ccccc3)N2[C@@H](c2ccc(OCCOC(=O)[C@@H]3C[C@@H]4C(=O)NCC(=O)N4[C@@H]3c3ccc(O)cc3)cc2)[C@]12C(=O)Nc1ccccc12 | 0.217 |
| [N-]=[N+]=NCc1ccccc1[C@H]1OC(c2ccc(OCCCO)cc2)=N[C@@]1(CCS(=O)(=O)c1ccccc1)C(=O)N1CCOCC1 | 1 |
| N[C@@H](Cc1ccccc1)Cn1cc(-c2ccccc2)nn1 | 0.458 |
| CC(C)CNC(=O)[C@@]1(c2ccc([N+](=O)[O-])cc2)CC(=O)N(CC23CC4CC(CC(C4)C2)C3)[C@@H]1c1ccc(CO)cc1I | 0.383 |
| O=C(CCN1CCOCC1)c1cccc(O)c1 | 1.53 |
| COC(=O)C(CC#Cc1ccc2c(c1)[C@]1(C(=O)N2)[C@H](c2ccc(OCCO)cc2)N2[C@H](c3ccccc3)[C@H](c3ccccc3)OC(=O)[C@H]2[C@@H]1C(=O)NC[C@H](O)c1ccccc1)C(=O)OC | 0.39 |
| C#CCN(C(/C=C/c1ccccc1)CO)C(C(=O)O)c1ccccc1 (stereo not drawn) | -0.99 |
| COc1ccc(C(=O)Nc2cccc(CN3C(=O)[C@@]4(O[C@@H](CCn5cc(CCO)nn5)[C@H]([Si](C)(C)c5ccc(OC)cc5)[C@H]4C)c4ccccc43)c2)cc1 | 1.4 |
| O=C(CS)NCCCCCCNC(=O)[C@@H]1C[C@@H]2C(=O)N3CCC[C@H]3C(=O)N2[C@@H]1c1ccc(O)cc1 | -0.41 |

| Structure (SMILES) | composite z-score |
| --- | --- |
| CCCNC(=O)[C@@]1(c2ccc([N+](=O)[O-])cc2)CC(=O)N(CC23CC4CC(CC(C4)C2)C3)[C@@H]1c1ccc(CO)cc1 | -0.247 |
| CC(C)c1ccc(NN2C(C(O)c3c(F)cccc3Cl)C=CC3C(=O)N(c4ccccc4)C(=O)C32)cc1 (stereo not drawn) | 0.945 |
| COc1ccc([Si](C)(C)[C@@H]2[C@@H](CCn3cc([C@H](O)c4ccccc4)nn3)O[C@]3(C(=O)N(Cc4ccc(N5C(=O)c6cccc7cccc5c67)cc4)c4ccccc43)[C@H]2C)cc1 | -0.409 |
| [N-]=[N+]=Nc1ccccc1C[C@]1(C(=O)NCCN2CCOCC2)N=C(c2ccc(OCCCO)cc2)O[C@H]1c1ccccc1 | -0.16 |
| COC(=O)C[C@@H]1C[C@H](C)[C@]2(O1)C(=O)N(Cc1ccccc1)c1ccc(NC(C)=O)cc12 | 0.4 |
| Cc1ccc([C@H]2C(C(=O)O)=C[C@@H](C)N2S(=O)(=O)c2ccc(C)cc2)cc1 | 1.02 |
| O=C1O[C@H](c2ccccc2)[C@H](c2ccccc2)N2[C@H]1[C@@H](C(=O)O)[C@]1(C(=O)Nc3ccc(C#CC4=CCCCC4)cc31)[C@H]2c1ccc(OCCO)cc1 | 0.302 |
| C=CC(=C)C1=CCO[C@@H]1[C@H]1CCCN1S(=O)(=O)c1ccccc1[N+](=O)[O-] | 1.27 |
| CCC(CC)C(O)C1C=CC2C(=O)N(c3ccccc3)C(=O)C2N1Nc1ccc(C#N)cc1 (stereo not drawn) | 0.794 |
| CC(C)N1C(=O)c2ccccc2[C@@H](C(=O)NCCCN(C)C)[C@@H]1c1ccc(CO)cc1 | 0.557 |
| COC(=O)[C@@]1(Cc2ccc(F)cc2)[C@H]2c3cc(C(=O)N4CCCC4)n(Cc4cccc5ccccc45)c3C[C@H]2CN1C(=O)c1ccccc1 | 0.644 |
| CCOC(=O)[C@H]1C/C=C/C[C@H](C(=O)OCC)C(=O)O[C@H]2[C@@H](OC)O[C@H](CO)[C@@H](OC(=O)Nc3ccc4c(c3)OCO4)[C@@H]2OC1=O | 0.456 |
| COCC(=C=CC[C@@H](O)c1ccc(CO)o1)CCO | 0.839 |
| Cc1cc(C)c(C(O)C2C=CC3C(=O)N(c4ccccc4)C(=O)C3N2Nc2ccc(C#N)cc2)c(C)c1 (stereo not drawn) | 0.7 |
| COc1ccc(C#Cc2ccc3c(c2)[C@]2(C(=O)N3)[C@H](c3ccc(O)cc3)N3[C@H](c4ccccc4)[C@H](c4ccccc4)OC(=O)[C@H]3[C@@H]2C(=O)N2CCCCCCC2)cc1 | 1.78 |
| O=C1C2C=CC(C(O)c3ccc(F)cc3)N(Nc3ccccc3)C2C(=O)N1c1ccccc1 (stereo not drawn) | 1.46 |
| COc1cc2c(cc1OC)CN(C(=O)[C@@H]1[C@H]3C(=O)O[C@H](c4ccccc4)[C@H](c4ccccc4)N3[C@H](c3ccccc3OCCO)[C@@]13C(=O)Nc1ccc(C#CCNC(N)=O)cc13)CC2 | 0.922 |
| Cc1ccc(F)cc1S(=O)(=O)N[C@@H]1CCN(Cc2ccc(-c3ccccc3)cc2)C1 | 0.42 |

— PubChem BioAssay
